65 molecules from PubChem BioAssay AID371 (SRMLSC, 2006) can be followed below.

About 280 (8.5%) of roughly 3,300 compounds were called active. The full list was thinned out, with actives kept by preference. Values without a mark were called inactive.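 Rule for the calls: active = mean growth inhibition over the two runs of 50% or more; inactive = mean growth inhibition under 50%.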

The test is described as follows: A549 NSCLC cell proliferation inhibitors – ATP luminescence, human non-small cell lung line, primary screen (AID 371).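 Note: compound exposure lasted 72 h before the ATP read; 0% = untreated cell signal and 100% = no luminescence left.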 The following applies: at 10 µM, hits give high values.
Regarding `COC1=CC(=O)CC(C)C12Oc1c(Cl)c(OC)cc(OC)c1C2=O` (stereo not given), the growth inhibition was 51.2% (active).
As to `COc1ccc(-c2nnc3sc(-c4c(OC)cccc4OC)nn23)cc1`, the growth inhibition was 16.6%.
To `O=C(NCCCn1ccnc1)C(Cc1ccccc1)N1C(=O)c2ccccc2C1=O` (stereo not given) belongs 2.6%; to `CCCCOC(=O)CSC1=C(C#N)C(c2ccc3c(c2)OCO3)CC(=O)N1` (stereo not given), 40.3%.
Regarding `Cn1c(NCCN2CCCCC2)cc(=O)n(C)c1=O`, the growth inhibition was -1.36%.
Take `CCc1c(C(=O)O)[nH]c2ccc(Br)cc12`: the growth inhibition is 6.3%.
To `Cc1cc(C)n(CC2CC(=O)N(c3ccc(Cl)c(Cl)c3)C2=O)n1` (stereo not given) belongs 0.6%.
To `Cn1c(N2CCOCC2)nc2c1c(=O)n(Cc1ccc(Cl)c(Cl)c1)c(=O)n2C` belongs 36.7%; to `COCCCN1C(=O)C(O)=C(C(=O)c2ccco2)C1c1ccc(Br)cc1` (stereo not given), 2.73%.
Turning to `Cc1cccc(-c2nc(C#N)c(NC3CCCCC3)o2)c1`, the growth inhibition is 34.3%.
To `Cc1nc2sc(C)c(C)c2c(=O)o1` belongs 3.93%.
Consider `COc1ccc(/C(O)=C2/C(=O)C(=O)N(CCCN(C)C)C2c2ccco2)cc1Cl` (stereo not given), for which the growth inhibition is 3.4%.
To `CN1C(=O)c2c(sc3c2CCCC3)NC1c1ccccc1O` (stereo not given) belongs 27.8%; to `CCOC(=O)N1CCC(=C2c3ccc(Cl)cc3CCc3cccnc32)CC1`, 65.8% (active); to `CCOC(=O)C1=C(C)OC(N)=C(C#N)C1c1cc2ccccc2nc1N1CCCCC1` (stereo not given), 22.5%.
To `COc1ccc(-c2ncncc2-c2csc(C)n2)c(O)c1` belongs 3.39%; to `COC(=O)c1cc(=O)n2c(-c3ccc(OC)cc3)csc2n1`, -0.07%; to `COc1cc(-n2c3nc4ccccc4nc3c3c(=O)n(Cc4ccco4)cnc32)cc(OC)c1OC`, 4.1%.
To `COc1cccc(NC(=O)C2CC(=O)n3cnnc3S2)c1` (stereo not given) belongs -2.07%; to `CC(=O)Nc1cc2c(cc1Br)OCCO2`, -4.42%; to `Cc1ccc2[nH]c3c(N4CCN(Cc5ccccc5)CC4)ncnc3c2c1`, 80.6% (active).
As for `COc1ccccc1OCC(=O)Nc1ccc(S(=O)(=O)Nc2cc(C)nc(C)n2)cc1`, the growth inhibition was 5.4%.
On to `COc1cc2nc(N3CCN(C(=O)C4COc5ccccc5O4)CC3)nc(N)c2cc1OC` (stereo not given), for which the growth inhibition is 91% (active).
Consider `CC(C)C(=O)N1CCN(c2nc(-c3ccccc3)c3c(c2C#N)CCCC3)CC1`, for which the growth inhibition was 68% (active).
As for `CC1(C)CC(=O)C2=C(C1)OC(N)=C(C#N)C2C1C=CCCC1` (stereo not given), the growth inhibition was 5.77%.
To `Cc1nnc(SCC(=O)N2CCOCC2)c2ccccc12` belongs -4.15%; to `O=c1c2c3c(sc2n2cnnc2n1Cc1ccccc1)CN(Cc1ccccc1)CC3`, 70.5% (active).
For `Cc1ccc(-n2ncc3c(NCc4cccnc4)ncnc32)c(C)c1`, the growth inhibition was 30.4%.
On to `O=C(Oc1oc(-c2ccco2)nc1C=Nc1ccccc1)c1ccoc1`, for which the growth inhibition was 34.4%.
To `Cn1c(N2CCOCC2)nc2c1c(=O)n(Cc1ccc(Cl)cc1)c(=O)n2C` belongs 17.2%.
To `O=C1CC(c2ccco2)CC(O)=C1C=Nc1cc(Cl)ccc1O` (stereo not given) belongs 52.3% (active).
`CC[C@]1(O)C[C@@H]2CN(CCc3c([nH]c4ccccc34)[C@@](C(=O)OC)(c3cc4c(cc3OC)N(C)[C@H]3[C@@](O)(C(=O)OC)[C@H](OC(C)=O)[C@]5(CC)C=CCN6CC[C@]43[C@@H]65)C2)C1`: the growth inhibition is 71.8% (active).
To `Cn1ncc(N=Cc2c(O)ccc3ccccc23)c1C(=O)N1CCOCC1` belongs 3.71%.
Consider `Clc1ccc(-c2nnc3sc(Cc4cccs4)nn23)cc1`, for which the growth inhibition was 15%.
To `COc1ccc(C2=CC(c3cccc(OC)c3)n3nnnc3N2)cc1` (stereo not given) belongs 27.1%; to `CCOC(=O)c1[nH]c2ccc(F)cc2c1NC(=O)CCN1CCSCC1`, 0.98%.
To `COC(=O)c1cc2c(=O)n3cccc(C)c3nc2n(Cc2cccnc2)c1=N` belongs 2.48%; to `CCOc1cccc(-c2nnc3sc(-c4cc(OC)c(OC)c(OC)c4)nn23)c1`, 53.3% (active).
To `Cc1cccc(N2CC(=O)N(c3cccc(C)c3)CC2=O)c1` belongs 3.38%; to `CCOP(=O)(c1ccccc1)c1nc(-c2ccc(F)cc2)oc1N1CCCCC1` (stereo not given), 35.1%.
As for `Cn1c2ccccc2c2nn(-c3ccccc3)c(=O)cc21`, the growth inhibition was 12.4%.
With `CCOC(=O)N1CCN(c2ncnc3c2[nH]c2ccc(OC)cc23)CC1`, the growth inhibition was 28.5%.
To `COC(=O)CSc1nc(N)nc(C)c1Br` belongs 0.51%.
To `CCc1ccccc1NC(=O)CSC1=C(C#N)C(c2ccc(O)c(OC)c2)C2=C(CCCC2=O)N1` (stereo not given) belongs 35%; to `CCOC(=O)c1cnn2c1[nH]c(=O)c1ccccc12`, 7.89%; to `CN(Cc1ccccc1)c1ncnc2ccc(Br)cc12`, 55.5% (active).
To `CCCCC1CC1C(=O)Nc1ccc(OC)c(OC)c1` (stereo not given) belongs 11%.
As for `N#CCCn1cnc2c(=S)nc[nH]c21`, the growth inhibition was 5.6%.
With `CC1(C)CC(=O)C(CCCN2C(=O)c3ccccc3C2=O)C(=O)C1`, the growth inhibition is 0.69%.
To `CC(C)c1nc2n[nH]c(N)c2c2c1CCC2` belongs -2.18%; to `CSc1ccc2c(c1)N(CCC1CCCCN1C)c1ccccc1S2` (stereo not given), 93.4% (active).
To `CCCC1C2C(=O)N(c3ccccc3OC)C(=O)C2ON1c1ccccc1` (stereo not given) belongs 5.99%.
To `COC(=O)NCC12CC3CC(C1)CC(CNC(=O)OC)(C3)C2` belongs 2.32%; to `Cc1cc(N2C(=O)C(=O)/C(=C(/O)c3ccc(F)cc3)C2c2ccc(F)cc2)no1` (stereo not given), 9.16%.
Regarding `COc1ccc2c(c1)C1(C)CC(C)(C)N2C(=O)N1c1ccccc1` (stereo not given), the growth inhibition was 38.5%.
To `COc1ccc(OC)c(C2C(C#N)=C(N)Oc3cc(C)[nH]c(=O)c32)c1` (stereo not given) belongs 3.98%; to `CCOc1ccc(S(=O)(=O)N(C)C)cc1-c1nc2c(C(C)(C)C)nn(C)c2c(=O)[nH]1`, -2.28%; to `CSc1nc(N)c(C#N)c(-c2ccccc2Cl)c1C#N`, 60.5% (active).
To `COC(=O)c1ccc(C(=O)OC)c(NC(=O)c2cc3ccccc3o2)c1` belongs 5.58%.
To `Cc1nnc2n(Cc3ccccc3)c(=O)c3c4c(sc3n12)CN(Cc1ccccc1)CC4` belongs 40.6%; to `CNCCC=C1c2ccccc2CCc2ccccc21`, 79.8% (active); to `CCCCCSc1nc(C)c(CC(=O)O)c(=O)[nH]1`, -2.49%.
For the molecule `COC(=O)CSc1nc(-c2cccs2)ccc1C#N`, the growth inhibition is 14.7%.
To `Cn1c[n+](C)cc1/C=N/O` belongs -3.08%; to `Cc1cc(=O)oc(C)c1C(=O)NCC(C)NC(=O)c1c(C)cc(=O)oc1C` (stereo not given), 0.25%.
